Potency and outcome data for 29 compounds are collected here from PubChem BioAssay (NCATS).

Records with an inconclusive call do not appear. Where a call stands in place of a potency, no number is given. The source made the active and inactive calls. The call rests on the fitted dose curve; in most records, active means well fitted curve in the direction sought with a large enough effect; inconclusive means small, poorly fitted or top-dose-only effect, or another doubt; inactive means no such curve, though single readings can be large; an effect the other way counts as inactive or inconclusive.

Sequence of RecQ-like DNA helicase BLM (Homo sapiens) (P54132 whole entry, looked up): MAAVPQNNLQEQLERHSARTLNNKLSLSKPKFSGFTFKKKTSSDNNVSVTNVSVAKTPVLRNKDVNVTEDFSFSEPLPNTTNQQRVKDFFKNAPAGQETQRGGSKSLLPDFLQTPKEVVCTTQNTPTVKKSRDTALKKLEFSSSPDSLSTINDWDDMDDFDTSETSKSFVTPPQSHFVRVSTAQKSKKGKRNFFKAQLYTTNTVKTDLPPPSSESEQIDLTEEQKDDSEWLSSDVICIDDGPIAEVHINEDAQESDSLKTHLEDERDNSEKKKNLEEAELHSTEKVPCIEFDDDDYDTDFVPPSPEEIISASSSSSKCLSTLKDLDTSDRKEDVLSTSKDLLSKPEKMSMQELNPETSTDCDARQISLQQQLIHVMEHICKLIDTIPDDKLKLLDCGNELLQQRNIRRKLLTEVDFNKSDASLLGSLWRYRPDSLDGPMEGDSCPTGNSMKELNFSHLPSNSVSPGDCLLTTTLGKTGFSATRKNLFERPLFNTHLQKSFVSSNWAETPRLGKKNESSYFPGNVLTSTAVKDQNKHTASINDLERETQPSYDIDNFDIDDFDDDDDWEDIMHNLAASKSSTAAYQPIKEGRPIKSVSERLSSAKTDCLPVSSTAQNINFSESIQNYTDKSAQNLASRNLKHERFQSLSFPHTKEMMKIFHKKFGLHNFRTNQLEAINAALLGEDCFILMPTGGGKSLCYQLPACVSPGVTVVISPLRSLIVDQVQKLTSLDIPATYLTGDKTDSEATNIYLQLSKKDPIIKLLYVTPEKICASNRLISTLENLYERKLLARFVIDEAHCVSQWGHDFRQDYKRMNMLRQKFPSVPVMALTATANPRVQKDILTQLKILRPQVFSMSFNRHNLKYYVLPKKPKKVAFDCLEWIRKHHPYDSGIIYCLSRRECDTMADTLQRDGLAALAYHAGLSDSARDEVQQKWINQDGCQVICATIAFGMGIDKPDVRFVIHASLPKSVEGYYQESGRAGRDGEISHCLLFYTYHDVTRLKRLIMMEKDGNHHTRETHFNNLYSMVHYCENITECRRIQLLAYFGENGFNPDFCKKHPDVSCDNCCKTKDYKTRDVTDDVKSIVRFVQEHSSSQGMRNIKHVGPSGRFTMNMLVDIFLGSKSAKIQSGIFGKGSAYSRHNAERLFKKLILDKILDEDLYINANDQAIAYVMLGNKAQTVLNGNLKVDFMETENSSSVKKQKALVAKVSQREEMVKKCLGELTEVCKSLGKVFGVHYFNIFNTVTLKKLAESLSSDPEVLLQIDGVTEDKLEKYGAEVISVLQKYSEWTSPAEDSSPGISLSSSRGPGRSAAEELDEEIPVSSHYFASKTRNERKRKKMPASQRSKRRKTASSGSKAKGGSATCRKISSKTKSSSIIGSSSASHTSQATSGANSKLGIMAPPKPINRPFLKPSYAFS

One assay concerns the target RecQ-like DNA helicase BLM (Homo sapiens) (UniProt P54132). As to the kind of experiment: qHTS Validation Assay for Inhibitors of Bloom's syndrome helicase (BLM) (AID 2364). As to conditions: BLM helicase DNA unwinding, fluorescence, in vitro; series mostly up to 57.1 µM. An outline of the steps:
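50 nM BLM preincubated 15 min at room temperature with compound in pH 8.0 Tris buffer containing 2.5 ug/ml poly(dI-dC); started with 200 nM TAMRA/BHQ-2 forked duplex and 2 mM ATP (final). Unwinding read as TAMRA fluorescence increase, two reads 2 h apart.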
Turning to `O=C(CCNNC(=O)c1ccncc1)NCc1ccccc1`, the Potency entry was “inactive”.
On the same count and under the same terms, then `CN(C)CC/C=C1\c2ccccc2COc2ccccc21`, with “inactive”.
Still for that read-out and setting: then `COc1ccc(CCN(C)CCCC(C#N)(c2cc(OC)c(OC)c(OC)c2)C(C)C)cc1OC` (stereo unspecified), with “inactive”; and `O=C1CC2(CCCC2)CC(=O)N1CCCCN1CCN(c2ncccn2)CC1`, with “inactive”; and `CNCCCN1c2ccccc2CCc2ccccc21`, with “inactive”.
In the case of `CN1CCN(CC(=O)N2c3ccccc3C(=O)Nc3cccnc32)CC1`, the Potency result was “inactive”.
For `Cc1scc2c1N(C(=O)CN1CCN(C)CC1)c1ccccc1NC2=O`, the Potency result is “inactive”.
The same measure, in the same setting: then `Cc1nc2ccccn2c(=O)c1CCN1CCC(C(=O)c2ccc(F)cc2)CC1`, with “inactive”; and `CCN(CC)CCOCCOC(=O)C1(c2ccccc2)CCCC1`, with “inactive”.
For the compound `C[N+](C)(C)CCCCCCCCCC[N+](C)(C)C`, the Potency entry was “inactive”.
On the same count and under the same terms, then `C(=C\c1ccccc1)/CN1CCN(C(c2ccccc2)c2ccccc2)CC1`, with “inactive”.
On the same count and under the same terms, then `COC(=O)[C@@H](N)Cc1ccc(O)c(O)c1`, with “inactive”; and `CN(C)CCCN1c2ccccc2Sc2ccccc21`, with “inactive”.

Tested on in a further assay: not listed separately
As to the kind of experiment: Cytometric Cell-Based qHTS for Inhibitors of the mTORC1 Signaling Pathway in MEF (Tsc2-/-, p53-/-) Cells (AID 2660).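 Further: Tsc2 and p53 null MEFs carrying empty vector with compound for 24 h; percent of cells above a phospho-rpS6 to PI ratio cutoff in each well.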 To be noted: mTORC1 pathway cytometry; series mostly up to 38.3 µM. In a few lines:
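Immunofluorescence qHTS of rpS6 Ser235/236 phosphorylation: MEFs (Tsc2-/-, p53-/-) treated 24 h, 37 C, in DMEM + 10% FBS. Alexa-488 signal normalized to PI count, referenced to rapamycin (7.5 nM) and DMSO; PI cell number recorded for viability.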
(In general: qHTS replaces the single test concentration by a dilution series.)
`COc1cc(Cc2cnc(N)nc2N)cc(OC)c1OC`: the outcome was inactive.
For the compound `CN(C)CC/C=C1\c2ccccc2COc2ccccc21`, the compound was called inactive.
On the same count and under the same terms, then `Cc1ccc(/C(=C\CN2CCCC2)c2ccccn2)cc1`, with “inactive”.
Regarding `CN1C(=O)CC[C@H]1c1cccnc1`, the compound was called inactive.
Still for that read-out and setting: to `CN(C)[C@@H]1C(=O)C(C(N)=O)=C(O)[C@@]2(O)C(=O)C3=C(O)c4c(O)ccc(Cl)c4[C@@H](O)[C@H]3C[C@@H]12` belongs “inactive”; to `C[C@]12CCC(=O)C=C1CC[C@@H]1[C@@H]2CC[C@@]2(C)[C@H]1CC[C@]2(O)C(=O)CO`, “inactive”; to `Cc1cccc(C)c1NC(=O)C(C)N` (stereo unspecified), “inactive”.
Still for that read-out and setting: to `O=C1CC2(CCCC2)CC(=O)N1CCCCN1CCN(c2ncccn2)CC1` belongs “inactive”; to `CCCCCCCC/C=C\CCCCCCCC(=O)NCc1ccc(O)c(OC)c1`, “inactive”.
On the same count and under the same terms, to `CN1CCN(CC(=O)N2c3ccccc3C(=O)Nc3cccnc32)CC1` belongs “inactive”; to `Cc1nc2ccccn2c(=O)c1CCN1CCC(C(=O)c2ccc(F)cc2)CC1`, “inactive”.
Consider `NC(=O)c1cn(Cc2c(F)cccc2F)nn1`, for which the compound was called inactive.
Still for that read-out and setting: then `CCN(CC)CCOCCOC(=O)C1(c2ccccc2)CCCC1`, with “inactive”; and `CN(C(=O)CCCOc1ccc2[nH]c(=O)ccc2c1)C1CCCCC1`, with “inactive”.
Same read-out and setting: to `CC[N+](C)(C)c1cccc(O)c1` belongs “inactive”; to `C(=C\c1ccccc1)/CN1CCN(C(c2ccccc2)c2ccccc2)CC1`, “inactive”; to `CC(N=C(NC#N)Nc1ccncc1)C(C)(C)C` (stereo unspecified), “inactive”.
The same measure, in the same setting: then `NC1=NCC2c3ccccc3Cc3ccccc3N12` (stereo unspecified), with “inactive”; and `CCn1nc(C(=O)O)c(=O)c2cc3c(cc21)OCO3`, with “inactive”; and `CN/C(=C\[N+](=O)[O-])NCCSCc1ccc(CN(C)C)o1`, with “inactive”.
Consider `COc1ccc2c(c1OC)C(=O)O[C@@H]2[C@H]1c2c(cc3c(c2OC)OCO3)CCN1C`, for which the result was inactive.
On the same count and under the same terms, then `CN(C)CCCN1c2ccccc2Sc2ccccc21`, with “inactive”; and `C[C@@H](O)[C@H]1C(=O)N2C(C(=O)O)=C(SCCN=CN)C[C@H]12`, with “inactive”.
